In the library only some 4.5% were active in any assay of this set; here they are far more common.
Rpn11 block: Rpn11 (human) deubiquitinase inhibition. AID 588493. human 26S proteasome, Ub4-pepOG fluorescence polarization; 20S core pre-blocked with epoxomicin. actives 0.59% (n = 360,000). inhibition, % at 20 µM;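 active means inhibition at 20 µM, scaled to each plate's controls, above about 33%, limit read from the data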
ZTA counter: counter-screen for EBNA-1 inhibitors: inhibitors of Epstein-Barr virus ZTA | P03206 | ZTA-DNA binding, fluorescence polarization | inhibition, % at 11 µM | actives 0.15% (n = 320,000); in the data active means inhibition above about 33%
EBNA-1 inh: blocks EBNA-1 binding to DNA; AID 1950; actives 0.34% (n = 300,000); inhibition, % at 14.8 µM; EBNA-1 DNA binding, fluorescence polarization; in the data active means inhibition above about 28%
dFosB activator: mouse delta FosB homodimer activation | purified delta FosB, TAMRA-CDK5 oligo fluorescence polarization; percent of positive-control signal above neutral wells | actives 0.99% (n = 340,000) | AID 493131 | P13346 | activation, % at 25 µM;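 active means mean activation above about 17%, with every replicate also reaching it, limit read from the data, passing the limit was not always enough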
Target sequence (P13346 whole entry, looked up): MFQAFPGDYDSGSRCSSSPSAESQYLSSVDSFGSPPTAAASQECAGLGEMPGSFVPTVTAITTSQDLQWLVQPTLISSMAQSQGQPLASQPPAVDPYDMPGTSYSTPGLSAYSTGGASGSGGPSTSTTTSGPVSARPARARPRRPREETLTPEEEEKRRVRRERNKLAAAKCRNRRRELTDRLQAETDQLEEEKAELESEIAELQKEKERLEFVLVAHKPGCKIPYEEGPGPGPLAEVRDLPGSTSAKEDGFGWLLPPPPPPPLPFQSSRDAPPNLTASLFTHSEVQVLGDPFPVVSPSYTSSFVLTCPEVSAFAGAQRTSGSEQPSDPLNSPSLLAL
GRIN3A LBD mod: modulates the human NR3A ligand-binding domain; actives 2.5% (n = 340,000); NR3A LBD differential scanning fluorimetry, Tm shift; 0% = protein alone, 100% = glycine-bound protein; Tm shift relative to glycine control, % at 25 µM; AID 1259313;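 active means melting temperature shift of at least 10% of the positive control shift, at one fixed dose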
TPT1 inhibitor: blocks Candida albicans tRNA 2'-phosphotransferase; inhibition, % at 5 µM; recombinant caTPT1, FP RNA substrate dephosphorylation; actives 0.81% (n = 300,000); AID 1962;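 active means inhibition above the mean of all tested compounds plus 3 SD, set per screening campaign, cut at about 24% in these data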;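 further: plate controls were DMSO alone for no effect and ferristatin control at 100 nM for full effect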
TPT1 inh confirm: TPT1 (C. albicans) inhibition, confirmation; shares compounds with TPT1 inhibitor; recombinant caTPT1, fluorescence polarization, RNase T1 coupled; inhibition, % at 5 µM; actives 74% (n = 2,400);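 active means inhibition above the primary screen limit, the mean inhibition of all tested compounds plus 3 SD, cut at about 25% in these data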
RNase T1 inh: RNase T1 inhibition in TPT1 counter-screen; inhibition, % at 5 µM; RNase T1 cleavage, fluorescence polarization, 1536-well; AID 2153; shares compounds with TPT1 inhibitor; actives 83% (n = 2,400);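 active means inhibition above the solvent-only control well mean plus 3 SD, limit set per screening run, cut at about 23% in these data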;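 further: plate controls were DMSO wells with enzyme for no effect and wells without RNase T1 for full effect; inhibitors block cleavage so intact labeled substrate keeps polarization high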
Target sequence (P00651 whole entry, looked up): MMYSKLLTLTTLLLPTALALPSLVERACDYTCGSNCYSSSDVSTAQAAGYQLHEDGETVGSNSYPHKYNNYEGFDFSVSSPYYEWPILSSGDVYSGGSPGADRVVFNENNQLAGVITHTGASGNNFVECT
Numbers without * were called inactive.

For S=C(NCc1ccco1)N1CCN(c2ccccc2Cl)CC1 the results were Rpn11 block 0, ZTA counter 5, EBNA-1 inh 9, dFosB activator -5, GRIN3A LBD mod 0 and TPT1 inhibitor 1.
O=C(N=Nc1c(O)[nH]c2ccc([N+](=O)[O-])cc12)c1ccccc1Cl was read as Rpn11 block 4, ZTA counter -4, EBNA-1 inh -7, dFosB activator 12, GRIN3A LBD mod -5 and TPT1 inhibitor 2.
For Cc1ccc(C(=O)NN2C(=O)/C(=C/c3cccn3C)SC2=S)cc1 the results were ZTA counter -29, EBNA-1 inh -8, dFosB activator -4, GRIN3A LBD mod 2, TPT1 inhibitor 79*, TPT1 inh confirm 96* and RNase T1 inh 112*.
For Cc1ccc(C(=O)/C=C/c2cn(CC(O)CN3CCOCC3)c3ccccc23)cc1 (stereo not given) the results were ZTA counter 1, EBNA-1 inh -5, dFosB activator -4, GRIN3A LBD mod -5, TPT1 inhibitor 47*, TPT1 inh confirm 46* and RNase T1 inh 57*.
Cc1nc(NC(=O)/C=C/c2ccco2)sc1C was read as Rpn11 block -15, ZTA counter 8, EBNA-1 inh -3, dFosB activator 1, GRIN3A LBD mod 0 and TPT1 inhibitor 4.
`CC(C)(C)OC(=O)NCCC(=O)N/N=C/c1cccc2nccnc12` gave Rpn11 block 0, ZTA counter 6, EBNA-1 inh 11, dFosB activator 5, GRIN3A LBD mod 5 and TPT1 inhibitor -1.
For Cc1ncoc1C(=O)N1CCCC(C(=O)c2ccc(C(F)(F)F)cc2)C1 (stereo not given) the results were Rpn11 block -2, ZTA counter -1, EBNA-1 inh 7, dFosB activator -6, GRIN3A LBD mod 2 and TPT1 inhibitor -2.
`COc1ccccc1NS(=O)(=O)c1cc(NC(=O)c2sc3cc(Cl)ccc3c2Cl)ccc1C` gave Rpn11 block -2, ZTA counter -9, EBNA-1 inh -4, dFosB activator 7, GRIN3A LBD mod -5 and TPT1 inhibitor 1.
Cc1cccc2c1-c1sc(C(=O)Nc3cccc([N+](=O)[O-])c3C)cc1CO2 was read as Rpn11 block 2, ZTA counter -16, EBNA-1 inh 5, dFosB activator 3, GRIN3A LBD mod 5 and TPT1 inhibitor -5.
`CCS(=O)(=O)c1ccc(OC)c(N=Nc2ccc(O)c3ncccc23)c1` gave Rpn11 block 29, ZTA counter -9, EBNA-1 inh 6, dFosB activator 2, GRIN3A LBD mod -3 and TPT1 inhibitor -5.
For Cc1cccc(S(=O)(=O)c2c(N)n(/N=C/c3cccnc3)c3nc4ccccc4nc23)c1 the results were Rpn11 block 0, ZTA counter -1, EBNA-1 inh -2, dFosB activator -8, GRIN3A LBD mod 45*, TPT1 inhibitor 33*, TPT1 inh confirm 53* and RNase T1 inh 70*.
`COc1ccccc1-c1nnc(SCC(=O)Nc2c(Cl)cccc2Cl)o1` gave Rpn11 block 4, ZTA counter -21, EBNA-1 inh -2, dFosB activator -3, GRIN3A LBD mod -3 and TPT1 inhibitor -2.
`O=c1c[n+]([O-])c2ccccc2n1OCc1ccccn1` gave Rpn11 block 5, ZTA counter -2, EBNA-1 inh 3, dFosB activator 3, GRIN3A LBD mod -1, TPT1 inhibitor 26*, TPT1 inh confirm 9 and RNase T1 inh 13.
Screening CC1(C)CC(=O)C=C(NNC(=O)c2ccccc2O)C1 returned Rpn11 block 25, ZTA counter 5, EBNA-1 inh 3, dFosB activator 4, GRIN3A LBD mod -2, TPT1 inhibitor 39*, TPT1 inh confirm 46* and RNase T1 inh 57*.
CCCCN(C(=O)c1cnccn1)c1c(N)n(CCC)c(=O)[nH]c1=O was read as Rpn11 block 1, dFosB activator -6 and GRIN3A LBD mod -2.
Screening CC1=NCC(C)c2c1[nH]c1ccccc21 (stereo not given) returned Rpn11 block 16, ZTA counter -4, EBNA-1 inh 8, dFosB activator -3, GRIN3A LBD mod -2, TPT1 inhibitor 56*, TPT1 inh confirm 17 and RNase T1 inh 27*.
Screening Cc1cccc(N/C=C/c2onc(C)c2[N+](=O)[O-])c1 returned Rpn11 block 13, ZTA counter 8, EBNA-1 inh 15, dFosB activator 3, GRIN3A LBD mod -2, TPT1 inhibitor 62*, TPT1 inh confirm 64* and RNase T1 inh 73*.
Screening Cn1c(=O)[nH]c(=O)c2c1nc([N+](=O)[O-])n2Cc1ccccc1 returned Rpn11 block 3, ZTA counter -14, EBNA-1 inh -10, dFosB activator -2, GRIN3A LBD mod 1 and TPT1 inhibitor -3.
`CCN1C(=O)/C(=C/C2=Cc3ccccc3OC2C)SC1=S` (stereo not given) gave ZTA counter -1, EBNA-1 inh -12, GRIN3A LBD mod -1, TPT1 inhibitor 43*, TPT1 inh confirm 93* and RNase T1 inh 98*.
Screening O=C(c1cc2c(s1)-c1ccccc1S(=O)(=O)C2)N1CCCC1 returned Rpn11 block -9, ZTA counter 14, EBNA-1 inh 12, dFosB activator -8, GRIN3A LBD mod 1 and TPT1 inhibitor -3.
For CC1=CN2C(=N)/C(=C/c3ccc([N+](=O)[O-])o3)C(=O)N=C2S1 the results were ZTA counter 15, EBNA-1 inh 9, dFosB activator -17, GRIN3A LBD mod -3, TPT1 inhibitor 77*, TPT1 inh confirm 118* and RNase T1 inh 118*.
COc1ccc(C)c2sc(=NC(=O)c3cccc(N4C(=O)CCC4=O)c3)n(C)c12 was read as Rpn11 block -1, ZTA counter 1, EBNA-1 inh -4, dFosB activator -13, GRIN3A LBD mod 2, TPT1 inhibitor 38*, TPT1 inh confirm -1 and RNase T1 inh 5.
`O=C(NN=Cc1ccccc1)NN=Cc1ccccc1` gave Rpn11 block -2, dFosB activator -2 and GRIN3A LBD mod 0.
Screening O=C(Cn1ncc2c3ccccc3n(Cc3cccc(Cl)c3)c2c1=O)NCc1ccccn1 returned ZTA counter -4, EBNA-1 inh 10, dFosB activator -11, GRIN3A LBD mod 0, TPT1 inhibitor 69*, TPT1 inh confirm 84* and RNase T1 inh 90*.
CN1CCc2c(sc3nc(SCC(N)=O)n(-c4ccccc4)c(=O)c23)C1 was read as Rpn11 block 33, ZTA counter 0, EBNA-1 inh 7, dFosB activator 1, GRIN3A LBD mod 0, TPT1 inhibitor 45*, TPT1 inh confirm 104* and RNase T1 inh 109*.

Bioassay records (PubChem)
